Experimental data: PubChem BioAssay (NCI)
“And” between values parts separate entries of the source, which are not always exact repeats. Identical values can stand only once. This is part of a sample that, as a whole, favours compounds with a hit. Of some 83,000 tested, about 20% had one in any assay.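 96-well plates, one dose, 48 hours. Percent growth reported; active if below 10.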 The source made the active and inactive calls.

Test system: MDA-MB-468 breast
Test: NCI-60 one-dose screen, 48 h (100 = growth as untreated, 0 = no growth, -100 = all killed)
Conditions: 10 µM unless noted

SMILES: COc1ccc(/C=N/NC(=O)c2cnn3c2NC(c2ccccc2)C3)cc1OC (stereo unspecified)
- growth: 34.8% (inactive)

SMILES: FC(F)(F)c1cc(Nc2ccc3c(OCCCN4CCOCC4)cccc3n2)ccc1Cl
- growth: 38.3% (inactive)

SMILES: O=C1Nc2cc(-c3ccncc3)ccc2/C1=C/c1ccc[nH]1
- growth: -15.9% (active)

SMILES: O=C1NN(C(=O)c2ccccc2)C(c2ccc(Cl)c(Cl)c2)=C/C1=C\c1ccccc1[N+](=O)[O-]
- growth: 53.9% [6.75 µM] (inactive)

SMILES: CCc1ccc2c(c1)N(CCO)C1=C(C(=O)OC1)C2c1cccc(Br)c1 (stereo unspecified)
- growth: 25.8% (inactive)

SMILES: COc1cc(-c2ncn(/C=C\C(=O)OC(C)C)n2)cc(C(F)(F)F)c1
- growth: -40.6% (active)

SMILES: Cc1ccc(S(=O)(=O)n2cc(CNc3ccc(N4CCOCC4=O)cc3)c3ccccc32)cc1
- growth: -9.46% (active)

SMILES: O=C(Nc1nc2ccccc2s1)c1cc(-c2ccc(F)cc2)n2nc(-c3ccccc3)cc2n1
- growth: 118% (inactive)

SMILES: Cc1cc(N(CCCNc2ccnc3cc(Cl)ccc23)Cc2cccs2)nc(Cl)n1
- growth: 1.63% (active)

SMILES: O=S(=O)(NCCNc1cc(-c2cn(-c3ccccc3)nc2-c2cccc(O)c2)ccn1)c1ccc(F)cc1
- growth: -22.4% (active)

SMILES: C=CCn1c(C)nc2cc(Nc3nc(N4CCCC4)nc4nc[nH]c34)ccc21
- growth: 51.1% (inactive)

SMILES: CCCCCc1ccnc(CC(=O)c2ccc(OC)cc2)c1
- growth: 65.5% (inactive)

SMILES: COc1ccc(/C=c2\c(=O)n(-c3ccccc3)c3nn4c(n23)=NNC42CCCCC2)cc1
- growth: 110% (inactive)

SMILES: COc1ccc(/C=C(\C#N)n2nnc3c(F)cccc32)cc1
- growth: -7.36% (active)

SMILES: CNc1ccccc1C(=O)N/N=C/C=C/c1ccccc1
- growth: 19.8% (inactive)

SMILES: c1cc(N2CCCC2)c2nc(-c3[nH]ncc3Nc3ncnc4[nH]ccc34)[nH]c2c1
- growth: -76.2% (active)

SMILES: COc1ccc(OC)c(-c2c(C#N)c(-c3cccs3)nc3c2c(-c2ccccc2)nn3-c2ccccc2)c1
- growth: 104% (inactive)

SMILES: CN(C)CCNC(=O)c1ccc(-c2nc3ccc4[nH]ncc4c3c3c2COCC3)cc1
- growth: -54.5% (active)

SMILES: NC(N)=NN=c1c(=O)c2ccccc2c1=O
- growth: 106% (inactive)

SMILES: COc1cc(Cl)cc(-c2nn(-c3cccc(NC(=O)Nc4cccc(C(F)(F)F)c4)c3)cc2-c2ccncc2)c1
- growth: 6.89% (active)

SMILES: S=c1[nH]cccc1-c1nnc2n1Nc1nc3ccc(Cl)cc3cc1CS2
- growth: 109% (inactive)

SMILES: CCN(CC)CCCC(C)Nc1c(C)cnc2cc(Cl)c(C)cc12 (stereo unspecified)
- growth: 99.7% (inactive)

SMILES: CC(C)NC(=O)N/C=C(\C#N)C(N)=O
- growth: 93.6% (inactive)

SMILES: COc1cc(/C=C2\CN(S(=O)(=O)c3ccc(C)cc3)C/C(=C\c3cc(CN4CCOCC4)c(O)c(OC)c3)C2=O)cc(CN2CCOCC2)c1O
- growth: -45.9% (active)

SMILES: COc1ccc(/C=C/C(=O)Nc2cccnc2Nc2ccc(F)cc2)cc1
- growth: 84% (inactive)

SMILES: CCN(CC)S(=O)(=O)c1ccc(S(=O)(=O)N2CCC[C@@H](C(=O)N3CCN(c4nc(C(C)C)no4)CC3)C2)cc1
- growth: 12.4% (inactive)

SMILES: ClC/C=C/CSc1ncnc2nc[nH]c12
- growth: 103% (inactive) and 127% (inactive)

SMILES: Clc1ccc(/C=N\N=c2\scc(-c3ccc(Cl)cc3)n2/N=C/c2ccc(Cl)cc2)cc1
- growth: 115% (inactive)

SMILES: CC(C)(C)c1ccc(Cn2c(-c3nonc3N)nc3ccccc32)cc1
- growth: 47.6% (inactive)

SMILES: Oc1ccc(/C=N/N=C2c3ccccc3-c3ccccc32)c(O)c1
- growth: -1.47% (active)

SMILES: COc1cc(C2CC(=O)Nc3c2c(C)nn3-c2nc3ccccc3[nH]2)cc(OC)c1O (stereo unspecified)
- growth: 18.5% (inactive)

SMILES: N#Cc1c(NC(=O)NCc2ccccc2)sc2c1CCCCC2
- growth: -25.9% (active)

SMILES: N=C(N)c1ccc(-c2ccc(-c3ccc(Cl)cc3)o2)o1
- growth: -21.5% (active)

SMILES: COc1cc(NC(N)=NCC(C)(C)COc2ccc(C(F)(F)F)cc2)cnc1C#N
- growth: 19.6% (inactive)

SMILES: O=C(CCc1ccccc1)N1CCN(C(=O)CCc2ccccc2)CC1
- growth: 111% (inactive)

SMILES: COc1cc(CNC(=O)Cc2ccccc2)ccc1OCc1cn(-c2ccc(F)cc2)nn1
- growth: 99.8% (inactive)

SMILES: O=P(O)(O)C(O)(Cc1cccnc1)P(=O)(O)O
- growth: 80.6% (inactive)

SMILES: O=C(Cn1cc[n+](CC(=O)c2ccc(-c3ccccc3)cc2)c1)Nc1cccc2cccnc12
- growth: 8.42% (active)

SMILES: COc1cc(/C=C2\Oc3cc(OCC(=O)c4ccccc4)ccc3C2=O)cc(OC)c1OC
- growth: 97% (inactive)

SMILES: C=C1C(=O)O[C@H]2[C@H]1CC/C(COC(=O)C(C)c1ccc(CC(C)C)cc1)=C\CC[C@@]1(C)O[C@@H]21 (stereo partly specified)
- growth: 6.36% (active)

SMILES: CNC(=O)c1cc(Oc2ccc3nc(NC(=O)Nc4cc(C(F)(F)F)cc(C(F)(F)F)c4)sc3c2)ccn1
- growth: -31.1% (active)

SMILES: COc1cc(CSc2nc3ccc(C)cc3c(=O)n2Cc2ccccc2)cc(OC)c1OC
- growth: -25.1% (active)

SMILES: COc1cc(NC(=O)C#Cc2ccccc2)c(OC)cc1Cl
- growth: 70.9% (inactive)

SMILES: O=C1COCCN1c1ccc(NCc2cn(Cc3cccc4ccccc34)c3ccccc23)cc1
- growth: -24.8% (active)

SMILES: CCOC(=O)/C(C#N)=C/c1cccc(C)c1
- growth: 90.9% (inactive)

SMILES: COc1cccc(C(=O)N(c2ccc(F)c(F)c2)C(C(=O)NC(C)(C)C)c2cc3c(C)cc(C)cc3nc2Cl)c1 (stereo unspecified)
- growth: 35.2% (inactive)

SMILES: CC1C(=O)c2ccccc2CC1C(=O)O (stereo unspecified)
- growth: 118% (inactive)

SMILES: O=C(Nc1cnc(C(F)(F)F)cn1)c1cc(Cl)ccc1O
- growth: -0.82% (active)

SMILES: O=C(O)/C=C/C(=O)NCc1ccccc1
- growth: 101% (inactive)

SMILES: CC(C)(C)C(=O)/C=c1/[nH]c(=O)/c(=C/c2ccccc2O)s1
- growth: 17.2% (inactive)

SMILES: CCNC(=O)N1CCc2cc(OC)c(OCCc3ccc(OC)nc3)cc2C1c1ccc(C)cc1C (stereo unspecified)
- growth: 8.04% (active)

SMILES: O=C(C=P(c1ccccc1)(c1ccccc1)c1ccccc1)c1ccc(Br)cc1
- growth: 92% (inactive)

SMILES: CSc1ccc(C(=O)C[n+]2cccc(C)c2)cc1
- growth: 91.1% (inactive)

SMILES: O=c1[nH]c2ccc(Cl)cc2cc1CSc1ccccc1Nc1nccc(-c2ccc(Cl)cc2)n1
- growth: 93.3% (inactive)

SMILES: c1ccc(C2CC(c3cccc(Nc4ccncc4)c3)=NN2c2ccccc2)cc1 (stereo unspecified)
- growth: 24.2% (inactive)

SMILES: COc1cc(-c2nn(-c3ccc(Br)cc3)cc2C(=O)O)ccc1O
- growth: 103% (inactive)

SMILES: Cn1c(C#N)ccc1-c1ccc(F)c(NC(=O)c2ccc(F)cc2)c1
- growth: 35.6% (inactive)

SMILES: COC1OC(COC(C)=O)C(OC(C)=O)C(OC(C)=O)C1OC(C)=O (stereo unspecified)
- growth: 108% (inactive)

SMILES: O=S(=O)(O)c1ccc(N/N=C/c2ccccc2Cl)cc1
- growth: 107% (inactive)

SMILES: c1csc(-c2ccc(CNc3c4ccccc4nc4ccccc34)cc2)c1
- growth: -72.5% (active)

SMILES: Cc1ccc(CNc2ccc(Cl)cc2NCc2ccc(C)c(O)c2)cc1O
- growth: 32.5% (inactive)

SMILES: COc1cc(/C=C/C(=O)/C=C/c2cc(OC)c3c(c2)OCO3)cc2c1OCO2
- growth: 76.2% (inactive)

SMILES: CCCc1[nH]c(-c2cc(N)ccc2Cl)c2c1C(=O)CCCC2
- growth: 93.7% (inactive)

SMILES: CCN(CC)c1ccc(/C=C\c2cc(C)c3cc(C)ccc3n2)cc1
- growth: 1.26% (active)

SMILES: CCOC1(OCC)OC(c2ccccc2)=C(C#N)C(/C=C\c2ccccc2)C1(OCC)OCC (stereo unspecified)
- growth: 56.7% (inactive)

SMILES: Clc1ccccc1-c1cnn2cc(-c3ccccc3)cnc12
- growth: 90.8% (inactive)

SMILES: O=C(Nc1ccc(Cl)cc1)c1cc2ccccc2cc1O
- growth: 21.4% (inactive) and -6.92% (active)

SMILES: COc1ccc(/C=N/N=C(/c2ccccc2)c2ccc3nc(-c4ccc(Cl)cc4)[nH]c3c2)cc1
- growth: 70% (inactive)

SMILES: C/C(=C\CCc1ccoc1)CC/C=C(\C)CCCNc1ccc(F)cc1
- growth: 89.8% (inactive)

SMILES: CCOC(=O)c1cocc1C(=O)O
- growth: 103% (inactive)

SMILES: COc1ccc(NC(=O)c2sc3nc(-c4cnccn4)cc(-c4cccs4)c3c2N)cc1
- growth: 89% (inactive)

SMILES: CC(C)CCC[C@@H](C)C1CCC2C3CCC4=C/C(=N/OCCN(C)C)CC[C@]4(C)C3CC[C@@]21C (stereo partly specified)
- growth: 87.3% (inactive)

SMILES: C[n+]1c(/C=C/c2c[nH]c3ccccc23)ccc2ccccc21
- growth: 23% (inactive)

SMILES: Oc1c(Cl)cc(Cl)c2cccnc12
- growth: 61% (inactive) and 42.6% (inactive)

SMILES: CC(C)(N)CO[C@H]1C[C@H]2CC[C@@]1(C)C2(C)C
- growth: 84% (inactive)

SMILES: OCC(O)c1nc2ccc3[nH]ncc3c2c2c1CCCC2 (stereo unspecified)
- growth: -28.1% (active)

SMILES: CCCCCCCCCCN1CCC(N2CCCCC2)CC1
- growth: -73.2% (active)

SMILES: COc1ccc(-c2oncc2-c2cc(OC)c3c(c2)OCO3)cc1
- growth: 10.3% (inactive)

SMILES: COc1ccc(CCN2COc3c([C@@H](C)CCC=C(C)C)ccc(C)c3C2)cc1OC
- growth: 26.8% (inactive)

SMILES: O=[N+]([O-])c1cc2c(cc1Br)C1C(C3C2C(Cl)(Cl)C(Cl)=C(Cl)C3(Cl)Cl)C(Cl)(Cl)C(Cl)=C(Cl)C1(Cl)Cl (stereo unspecified)
- growth: 95.7% (inactive)

SMILES: CN1C(=O)[C@H]2c3c1cccc3[C@@]13NC(=O)O[C@H]1[C@H](CCC3(C)C)C2(C)C
- growth: 78.6% (inactive)

SMILES: CNC(=O)c1cncc(Cn2nc(C)c(NC(=O)c3ccc(COc4ccc(C(F)(F)F)cc4C)cc3)c2C)c1
- growth: 10.7% (inactive)

SMILES: O=c1cc(Cl)nc2ccccn12
- growth: 107% (inactive)

SMILES: CCNC(=O)N1CCc2cc(OC)c(OCCc3ccc(OC)cc3)cc2C1c1ccc([N+](=O)[O-])cc1C (stereo unspecified)
- growth: -5.05% (active)

SMILES: c1ccc(-c2nc3sc(-c4ccccc4)cn3n2)cc1
- growth: 85.2% (inactive)

SMILES: CC(=O)OC[C@]12CC[C@@H]([C@@H](C)c3nnc(-c4ccncc4)o3)[C@@H]1[C@H]1CC[C@@H]3[C@@]4(C)CC[C@H](OC(C)=O)C(C)(C)[C@@H]4CC[C@@]3(C)[C@]1(C)CC2
- growth: 59% (inactive)
